In PubChem BioAssay AID1159580 (chemical genetic matrix, 2015):
About 2,000 (36%) of roughly 5,500 compounds were called active. Not shown: some 18% with an inconclusive outcome. Cut-off read from the data, not from the text of the source: active = normalized growth mostly below about 0.91 (no sharp cut-off); inconclusive = no clear call, values can overlap the other calls; inactive = mostly above about 0.92. The list shows a part of the results.

Test: chemical genetic growth profiling, strain panel (AID 1159580);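 note: tested at 20 µM; growth read once vehicle control cultures reached saturation at 30 °C; 1 = growth at the plate median or of vehicle wells; lower values mean less growth of the strain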
Conditions: S. cerevisiae deletion strains, growth OD

Measured: normalized growth

NC(=O)c1cccnc1
inactive: locus YAL021C, strain ccr4, hits give low values 0.969 | locus YAL026C, strain drs2, hits give low values 0.979 | locus YAL030W, strain snc1, hits give low values 0.958 | locus YBL061C, strain skt5, hits give low values 0.971 | locus YBR009C, strain hhf1, hits give low values 0.974 | locus YBR023C, strain chs3, hits give low values 0.98 | locus YBR171W, strain sec66, hits give low values 0.968 | locus YBR231C, strain swc5, hits give low values 0.995 | locus YBR279W, strain paf1, hits give low values 0.991 | locus YCL011C, strain gbp2, hits give low values 0.979 | locus YCL016C, strain dcc1, hits give low values 0.978 | locus YCL061C, strain MRC1, hits give low values 0.986 | locus YCL069W, strain vba3, hits give low values 0.986 | locus YCR088W, strain abp1, hits give low values 0.97 | locus YDL005C, strain med2, hits give low values 0.966 | locus YDL040C, strain nat1, hits give low values 0.992 | locus YDR001C, strain nth1, hits give low values 0.972 | locus YDR069C, strain doa4, hits give low values 0.972 | locus YDR137W, strain rgp1, hits give low values 0.994 | locus YDR159W, strain sac3, hits give low values 0.97 | locus YDR195W, strain ref2 0.996 | locus YDR297W, strain sur2, hits give low values 0.975 | locus YDR334W, strain swr1, hits give low values 0.928 | locus YDR335W, strain msn5, hits give low values 0.975 | locus YDR392W, strain spt3, hits give low values 0.985 | locus YEL003W, strain gim4, hits give low values 0.975 | locus YEL037C, strain rad23, hits give low values 0.987 | locus YEL061C, strain CIN8 (second series), hits give low values 0.983 | locus YER015W, strain faa2, hits give low values 0.992 | locus YER016W, strain bim1, hits give low values 0.981 | locus YER111C, strain swi4, hits give low values 0.985 | locus YER155C, strain BEM2 (second series), hits give low values 0.98 | locus YFR010W, strain ubp6, hits give low values 0.971 | locus YGL167C, strain pmr1, hits give low values 0.984 | locus YGL173C, strain kem1, hits give low values 0.957 | locus YGL227W, strain vid30, hits give low values 0.959 | locus YGL240W, strain doc1, hits give low values 0.963 | locus YGL253W, strain hxk2, hits give low values 0.998 | locus YHR013C, strain ard1, hits give low values 0.972 | locus YHR027C, strain rpn1, hits give low values 0.959 | locus YHR030C, strain SLT2, hits give low values 0.971 | locus YHR079C, strain IRE1, hits give low values 0.961 | locus YHR142W, strain chs7, hits give low values 0.976 | locus YJL092W, strain hpr5, hits give low values 0.982 | locus YJL095W, strain BCK1 (second series), hits give low values 0.979 | locus YJL095W, strain BCK1, hits give low values 0.974 | locus YJL115W, strain asf1, hits give low values 0.96 | locus YJL129C, strain trk1, hits give low values 0.996 | locus YJL154C, strain vps35, hits give low values 0.964 | locus YJL164C, strain tpk1, hits give low values 0.992 | locus YJL166W, strain qcr8, hits give low values 0.978 | locus YJL187C, strain SWE1, hits give low values 0.982 | locus YJR066W, strain TOR1, hits give low values 0.928 | locus YKL160W, strain elf1, hits give low values 0.991 | locus YKR026C, strain gcn3, hits give low values 0.976 | locus YKR091W, strain srl3, hits give low values 0.986 | locus YLL001W, strain dnm1, hits give low values 0.991 | locus YLL026W, hits give low values 0.951 | locus YLL041C, strain sdh2, hits give low values 0.982 | locus YLR027C, strain aat2, hits give low values 0.948 | locus YLR113W, strain HOG1, hits give low values 0.973 | locus YLR221C, strain rsa3, hits give low values 0.974 | locus YLR258W, strain gsy2, hits give low values 0.984 | locus YLR262C, strain YPT6 (second series), hits give low values 0.965 | locus YLR320W, strain mms22, hits give low values 1 | locus YLR342W, strain FKS1, hits give low values 0.983 | locus YLR357W, strain rsc2, hits give low values 0.979 | locus YLR370C, strain arc18, hits give low values 0.986 | locus YLR384C, strain iki3, hits give low values 0.987 | locus YML120C, strain ndi1, hits give low values 0.982 | locus YMR058W, strain fet3, hits give low values 0.979 | locus YMR125W, strain sto1, hits give low values 0.963 | locus YMR129W, hits give low values 0.99 | locus YMR205C, strain PFK2, hits give low values 0.962 | locus YMR231W, strain pep5, hits give low values 0.978 | locus YNL071W, strain lat1, hits give low values 0.975 | locus YNL183C, strain NPR1, hits give low values 0.949 | locus YNL209W, strain ssb2, hits give low values 0.979 | locus YNL248C, strain rpa49, hits give low values 0.973 | locus YNL322C, strain KRE1 (second series), hits give low values 0.98 | locus YNR049C, strain mso1, hits give low values 0.966 | locus YOR001W, strain rrp6, hits give low values 0.983 | locus YOR070C, strain gyp1, hits give low values 0.983 | locus YOR080W, strain dia2, hits give low values 0.978 | locus YOR083W, strain WHI5, hits give low values 0.986 | locus YOR106W, strain vam3, hits give low values 0.986 | locus YOR231W, strain MKK1, hits give low values 0.975 | locus YOR265W, strain rbl2, hits give low values 0.983 | locus YOR270C, strain vph1, hits give low values 0.978 | locus YOR290C, strain snf2, hits give low values 0.996 | locus YPL051W, strain arl3, hits give low values 0.999 | locus YPL078C, strain atp4, hits give low values 0.98 | locus YPL106C, strain sse1, hits give low values 0.927 | locus YPL240C, strain hsp82, hits give low values 0.978 | locus YPL256C, strain CLN2, hits give low values 0.992
